According to paper PMC7862700, “An all-to-all approach to the identification of sequence-specific readers for epigenetic DNA modifications on cytosine”:

Tests used:
Assay in all cases: DAPPL (digital affinity profiling via proximity ligation, sequencing); 10 mM Tris-HCl pH 7.5, 50 mM NaCl, 1 mM DTT, 4% glycerol, room temperature, 30 min; GST-TFs on glutathione beads, 16-mer random dsDNA library, 0.1% formaldehyde crosslink after washing; high values mean tight binding
FLI1 = target: T1, FLI1 (Homo sapiens, UniProt Q01543 1-452); conditions: protein: recombinant; tags: N-terminal GST; dsDNA, one strand shown
T1 sequence: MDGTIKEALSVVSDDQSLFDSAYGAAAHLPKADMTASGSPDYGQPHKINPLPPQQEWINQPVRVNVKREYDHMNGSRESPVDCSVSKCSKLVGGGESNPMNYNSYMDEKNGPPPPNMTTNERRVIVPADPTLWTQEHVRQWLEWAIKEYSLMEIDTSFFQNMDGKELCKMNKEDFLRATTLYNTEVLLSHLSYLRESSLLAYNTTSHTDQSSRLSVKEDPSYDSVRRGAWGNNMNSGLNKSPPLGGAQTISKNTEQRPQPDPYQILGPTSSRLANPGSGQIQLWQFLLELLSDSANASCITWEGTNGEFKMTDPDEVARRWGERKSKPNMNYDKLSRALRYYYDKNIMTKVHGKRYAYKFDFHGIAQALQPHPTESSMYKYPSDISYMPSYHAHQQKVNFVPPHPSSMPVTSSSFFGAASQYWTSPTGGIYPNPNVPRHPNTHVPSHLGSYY
Outline: (§1)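 Yeast served to express human transcription factors as GST fusions, which were then captured on glutathione beads and labelled with DNA barcodes. Pooled with a tag-only sample, they were incubated with 200 nmole of a 16-mer random double-stranded DNA library for 30 min at room temperature in Tris/NaCl/DTT/glycerol buffer, washed, crosslinked with 0.1% formaldehyde, ligated by proximity, amplified by PCR and sequenced. Dividing each hexamer's read frequency for a factor by its frequency for the tag-only sample gives the binding signal.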

ELK1 = target: T2, ELK1 (Homo sapiens, UniProt P19419 1-428); conditions: protein: recombinant; tags: N-terminal GST; dsDNA, one strand shown
T2 sequence: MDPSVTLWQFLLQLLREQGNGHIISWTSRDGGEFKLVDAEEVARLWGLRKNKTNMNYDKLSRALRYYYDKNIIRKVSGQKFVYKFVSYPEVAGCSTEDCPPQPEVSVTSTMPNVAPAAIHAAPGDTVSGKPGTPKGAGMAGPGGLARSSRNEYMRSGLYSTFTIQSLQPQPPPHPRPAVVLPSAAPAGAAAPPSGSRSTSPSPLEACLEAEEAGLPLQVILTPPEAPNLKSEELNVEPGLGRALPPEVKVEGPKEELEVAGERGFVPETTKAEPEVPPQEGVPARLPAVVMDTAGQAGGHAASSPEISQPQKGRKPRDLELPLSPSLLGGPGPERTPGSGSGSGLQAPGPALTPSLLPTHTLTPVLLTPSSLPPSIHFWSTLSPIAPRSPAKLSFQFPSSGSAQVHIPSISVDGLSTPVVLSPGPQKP
Outline: as §1

GABPA = target: T3, GABPA (Homo sapiens, UniProt Q06546 1-454); conditions: protein: recombinant; tags: N-terminal GST; dsDNA, one strand shown
T3 sequence: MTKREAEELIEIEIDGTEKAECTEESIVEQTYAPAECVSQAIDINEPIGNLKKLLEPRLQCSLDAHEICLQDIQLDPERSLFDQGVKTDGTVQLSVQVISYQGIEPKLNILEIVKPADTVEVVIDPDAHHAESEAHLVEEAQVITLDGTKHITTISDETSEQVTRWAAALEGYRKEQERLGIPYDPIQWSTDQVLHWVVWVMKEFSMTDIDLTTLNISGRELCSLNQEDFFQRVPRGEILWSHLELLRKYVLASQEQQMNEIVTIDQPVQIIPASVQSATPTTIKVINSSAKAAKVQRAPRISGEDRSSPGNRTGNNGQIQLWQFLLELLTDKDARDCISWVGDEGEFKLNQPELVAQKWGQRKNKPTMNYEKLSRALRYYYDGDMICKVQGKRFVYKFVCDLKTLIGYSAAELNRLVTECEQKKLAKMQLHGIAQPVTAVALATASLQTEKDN
Outline: as §1

ERG = target: T4, ERG (Homo sapiens, UniProt P11308 1-479); conditions: protein: recombinant; tags: N-terminal GST; dsDNA, one strand shown
T4 sequence: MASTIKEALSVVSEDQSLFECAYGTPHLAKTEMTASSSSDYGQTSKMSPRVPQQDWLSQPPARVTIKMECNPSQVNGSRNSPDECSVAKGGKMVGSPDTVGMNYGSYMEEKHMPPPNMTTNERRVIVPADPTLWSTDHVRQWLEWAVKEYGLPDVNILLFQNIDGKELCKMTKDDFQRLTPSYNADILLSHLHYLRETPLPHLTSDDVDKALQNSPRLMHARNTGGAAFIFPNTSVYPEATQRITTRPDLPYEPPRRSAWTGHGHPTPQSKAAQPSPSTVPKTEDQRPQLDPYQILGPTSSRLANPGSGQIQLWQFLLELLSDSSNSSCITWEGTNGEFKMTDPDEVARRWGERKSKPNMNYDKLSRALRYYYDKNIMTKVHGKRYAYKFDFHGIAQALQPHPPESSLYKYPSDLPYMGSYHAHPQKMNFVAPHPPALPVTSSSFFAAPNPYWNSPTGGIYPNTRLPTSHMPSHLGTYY
Outline: as §1

ELF1 = ELF1 (Homo sapiens, UniProt P32519 1-619); conditions: protein: recombinant; tags: N-terminal GST; dsDNA, one strand shown
ELF1, sequence (P32519 whole entry): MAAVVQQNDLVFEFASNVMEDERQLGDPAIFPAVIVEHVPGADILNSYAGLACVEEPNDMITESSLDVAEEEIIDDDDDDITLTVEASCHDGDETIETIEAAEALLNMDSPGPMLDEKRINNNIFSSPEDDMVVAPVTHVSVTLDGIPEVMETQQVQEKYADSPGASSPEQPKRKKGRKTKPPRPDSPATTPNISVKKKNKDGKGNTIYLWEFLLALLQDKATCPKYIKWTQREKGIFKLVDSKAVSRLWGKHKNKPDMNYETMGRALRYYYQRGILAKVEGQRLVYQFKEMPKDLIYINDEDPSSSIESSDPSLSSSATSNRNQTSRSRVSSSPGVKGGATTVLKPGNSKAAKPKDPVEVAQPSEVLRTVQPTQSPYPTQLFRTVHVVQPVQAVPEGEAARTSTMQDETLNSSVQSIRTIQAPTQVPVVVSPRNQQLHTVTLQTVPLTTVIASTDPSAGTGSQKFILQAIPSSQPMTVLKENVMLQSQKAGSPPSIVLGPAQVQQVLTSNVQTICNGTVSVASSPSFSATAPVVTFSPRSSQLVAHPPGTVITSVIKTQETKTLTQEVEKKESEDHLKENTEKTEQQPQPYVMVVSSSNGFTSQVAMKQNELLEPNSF
Outline: as §1

EHF = target: T5, EHF (Homo sapiens, UniProt Q9NZC4 1-300); conditions: protein: recombinant; tags: N-terminal GST; dsDNA, one strand shown
T5 sequence: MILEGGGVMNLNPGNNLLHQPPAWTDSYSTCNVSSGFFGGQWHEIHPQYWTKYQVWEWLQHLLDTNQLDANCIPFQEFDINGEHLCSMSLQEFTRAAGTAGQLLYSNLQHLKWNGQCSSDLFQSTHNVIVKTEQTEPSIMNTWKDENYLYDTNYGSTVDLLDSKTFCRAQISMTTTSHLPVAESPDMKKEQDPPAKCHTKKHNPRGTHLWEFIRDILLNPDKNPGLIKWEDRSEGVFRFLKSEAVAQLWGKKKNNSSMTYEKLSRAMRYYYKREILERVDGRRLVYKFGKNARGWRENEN
Outline: as §1

SPI1 = SPI1 (Homo sapiens, UniProt P17947 1-270); conditions: protein: recombinant; tags: N-terminal GST; dsDNA, one strand shown
Outline: as §1

SPIB = SPIB (Homo sapiens, UniProt Q01892 1-262); conditions: protein: recombinant; tags: N-terminal GST; dsDNA, one strand shown
SPIB, sequence (Q01892 whole entry): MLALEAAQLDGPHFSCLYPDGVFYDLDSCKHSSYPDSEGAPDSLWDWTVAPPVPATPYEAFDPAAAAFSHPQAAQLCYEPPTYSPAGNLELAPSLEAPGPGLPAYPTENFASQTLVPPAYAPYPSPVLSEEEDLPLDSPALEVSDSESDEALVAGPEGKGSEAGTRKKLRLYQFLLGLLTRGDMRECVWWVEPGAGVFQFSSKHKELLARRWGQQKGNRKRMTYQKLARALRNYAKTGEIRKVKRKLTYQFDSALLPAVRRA
Outline: as §1

ELK3 = target: T6, ELK3 (Homo sapiens, UniProt P41970 1-407); conditions: protein: recombinant; tags: N-terminal GST; dsDNA, one strand shown
T6 sequence: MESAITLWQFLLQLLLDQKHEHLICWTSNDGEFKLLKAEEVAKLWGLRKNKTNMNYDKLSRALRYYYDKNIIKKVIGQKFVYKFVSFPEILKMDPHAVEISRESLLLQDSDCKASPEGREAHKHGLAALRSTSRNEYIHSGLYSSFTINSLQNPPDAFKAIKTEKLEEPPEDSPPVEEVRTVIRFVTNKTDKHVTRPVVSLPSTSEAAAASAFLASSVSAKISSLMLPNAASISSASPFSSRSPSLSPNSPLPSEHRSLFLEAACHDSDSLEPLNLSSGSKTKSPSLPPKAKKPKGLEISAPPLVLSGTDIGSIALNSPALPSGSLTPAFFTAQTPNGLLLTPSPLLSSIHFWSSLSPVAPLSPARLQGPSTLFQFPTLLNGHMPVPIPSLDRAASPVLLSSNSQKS
Outline: as §1

FEV = target: T7, FEV (Homo sapiens, UniProt Q99581 1-238); conditions: protein: recombinant; tags: N-terminal GST; dsDNA, one strand shown
T7 sequence: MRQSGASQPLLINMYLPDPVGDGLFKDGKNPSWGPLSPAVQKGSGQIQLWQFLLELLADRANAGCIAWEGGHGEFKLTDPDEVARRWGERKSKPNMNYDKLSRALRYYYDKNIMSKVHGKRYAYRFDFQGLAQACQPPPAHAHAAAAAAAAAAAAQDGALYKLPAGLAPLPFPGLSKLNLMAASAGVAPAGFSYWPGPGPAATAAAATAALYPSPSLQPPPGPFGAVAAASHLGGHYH
Outline: as §1

ETV5 = ETV5 (Homo sapiens, UniProt P41161 1-510); conditions: protein: recombinant; tags: N-terminal GST; dsDNA, one strand shown
ETV5, sequence (P41161 whole entry): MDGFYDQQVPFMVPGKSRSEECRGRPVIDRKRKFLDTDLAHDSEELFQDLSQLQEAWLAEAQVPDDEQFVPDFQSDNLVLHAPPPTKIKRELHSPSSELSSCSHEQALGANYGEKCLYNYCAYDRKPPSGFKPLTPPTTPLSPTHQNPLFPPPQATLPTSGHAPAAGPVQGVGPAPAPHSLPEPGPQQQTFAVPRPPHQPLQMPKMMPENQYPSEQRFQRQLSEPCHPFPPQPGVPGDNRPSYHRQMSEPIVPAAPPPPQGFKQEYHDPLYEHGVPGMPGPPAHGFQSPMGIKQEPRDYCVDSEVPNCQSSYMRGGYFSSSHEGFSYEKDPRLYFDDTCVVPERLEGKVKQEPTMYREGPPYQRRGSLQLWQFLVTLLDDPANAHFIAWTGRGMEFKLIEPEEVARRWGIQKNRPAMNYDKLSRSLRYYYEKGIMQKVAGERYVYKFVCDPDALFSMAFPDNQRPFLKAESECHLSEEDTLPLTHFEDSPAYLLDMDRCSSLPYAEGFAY
Outline: as §1

HSF1 = HSF1 (Homo sapiens, UniProt Q00613 1-529); conditions: protein: recombinant; tags: N-terminal GST; chain copies: 3; dsDNA, one strand shown
HSF1, sequence (Q00613 whole entry): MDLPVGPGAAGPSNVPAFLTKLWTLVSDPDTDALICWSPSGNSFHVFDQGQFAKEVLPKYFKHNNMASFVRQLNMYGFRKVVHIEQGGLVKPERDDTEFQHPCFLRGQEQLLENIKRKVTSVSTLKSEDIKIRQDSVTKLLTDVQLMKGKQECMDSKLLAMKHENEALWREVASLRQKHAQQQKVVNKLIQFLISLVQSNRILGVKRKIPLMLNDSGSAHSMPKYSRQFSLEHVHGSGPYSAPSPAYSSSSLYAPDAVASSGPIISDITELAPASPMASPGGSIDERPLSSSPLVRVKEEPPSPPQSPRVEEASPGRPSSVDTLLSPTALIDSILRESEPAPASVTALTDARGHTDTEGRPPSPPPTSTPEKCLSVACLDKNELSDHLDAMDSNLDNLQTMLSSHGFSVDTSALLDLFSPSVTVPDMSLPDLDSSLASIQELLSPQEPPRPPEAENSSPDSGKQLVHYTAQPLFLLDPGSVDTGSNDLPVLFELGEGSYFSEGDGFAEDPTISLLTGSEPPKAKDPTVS
Outline: as §1

SPIC = target: T8, SPIC (Homo sapiens, UniProt Q8N5J4 1-248); conditions: protein: recombinant; tags: N-terminal GST; dsDNA, one strand shown
T8 sequence: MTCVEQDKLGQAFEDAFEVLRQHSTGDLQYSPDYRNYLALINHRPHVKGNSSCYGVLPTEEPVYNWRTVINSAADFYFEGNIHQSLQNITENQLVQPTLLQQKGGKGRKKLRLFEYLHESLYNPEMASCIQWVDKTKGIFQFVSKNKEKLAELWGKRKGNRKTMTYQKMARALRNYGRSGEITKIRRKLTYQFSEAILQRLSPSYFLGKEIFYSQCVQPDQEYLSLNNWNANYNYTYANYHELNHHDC
Outline: as §1

ELF4 = ELF4 (Homo sapiens, UniProt Q99607 1-663); conditions: protein: recombinant; tags: N-terminal GST; dsDNA, one strand shown
ELF4, sequence (Q99607 whole entry): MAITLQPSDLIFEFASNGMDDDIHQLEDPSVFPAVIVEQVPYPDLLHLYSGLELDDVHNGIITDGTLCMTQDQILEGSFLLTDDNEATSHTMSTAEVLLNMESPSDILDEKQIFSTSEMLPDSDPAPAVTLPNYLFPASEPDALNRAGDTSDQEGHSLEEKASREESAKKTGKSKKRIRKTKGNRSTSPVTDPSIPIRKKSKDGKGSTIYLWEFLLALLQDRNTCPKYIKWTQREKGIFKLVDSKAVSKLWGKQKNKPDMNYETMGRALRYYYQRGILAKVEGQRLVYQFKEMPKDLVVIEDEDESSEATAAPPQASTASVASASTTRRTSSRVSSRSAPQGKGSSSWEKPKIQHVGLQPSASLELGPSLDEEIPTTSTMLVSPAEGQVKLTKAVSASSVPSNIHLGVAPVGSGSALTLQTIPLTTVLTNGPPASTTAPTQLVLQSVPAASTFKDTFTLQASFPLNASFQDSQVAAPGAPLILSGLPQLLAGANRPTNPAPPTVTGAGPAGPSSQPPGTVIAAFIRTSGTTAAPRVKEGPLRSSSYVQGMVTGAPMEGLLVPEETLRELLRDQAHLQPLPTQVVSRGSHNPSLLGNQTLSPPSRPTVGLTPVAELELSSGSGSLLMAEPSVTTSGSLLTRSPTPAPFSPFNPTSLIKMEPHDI
Outline: as §1

ELK4 = target: T9, ELK4 (Homo sapiens, UniProt P28324-2 1-405); conditions: protein: recombinant; tags: N-terminal GST; dsDNA, one strand shown
T9 sequence: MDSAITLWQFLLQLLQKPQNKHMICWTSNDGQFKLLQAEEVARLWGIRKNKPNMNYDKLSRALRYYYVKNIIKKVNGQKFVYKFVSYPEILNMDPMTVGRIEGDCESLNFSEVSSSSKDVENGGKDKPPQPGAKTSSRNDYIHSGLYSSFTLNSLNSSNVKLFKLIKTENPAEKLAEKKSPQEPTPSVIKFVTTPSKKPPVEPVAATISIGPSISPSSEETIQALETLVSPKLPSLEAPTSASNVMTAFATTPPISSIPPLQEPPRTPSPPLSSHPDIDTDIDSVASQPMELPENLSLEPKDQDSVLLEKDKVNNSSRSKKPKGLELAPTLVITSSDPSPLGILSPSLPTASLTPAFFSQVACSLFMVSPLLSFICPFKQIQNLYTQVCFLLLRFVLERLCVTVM
Outline: as §1

ETV2 = target: T10, ETV2 (Homo sapiens, UniProt O00321 1-342); conditions: protein: recombinant; tags: N-terminal GST; dsDNA, one strand shown
T10 sequence: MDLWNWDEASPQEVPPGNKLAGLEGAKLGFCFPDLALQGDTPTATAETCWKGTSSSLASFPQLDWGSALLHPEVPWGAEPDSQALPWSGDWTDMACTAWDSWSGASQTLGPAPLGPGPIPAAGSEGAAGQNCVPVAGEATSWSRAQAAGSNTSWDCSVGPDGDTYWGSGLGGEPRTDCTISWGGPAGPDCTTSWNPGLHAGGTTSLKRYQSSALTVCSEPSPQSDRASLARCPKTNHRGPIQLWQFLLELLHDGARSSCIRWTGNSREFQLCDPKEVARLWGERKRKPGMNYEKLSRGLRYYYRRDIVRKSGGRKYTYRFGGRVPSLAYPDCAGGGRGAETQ
Outline: as §1

ELF3 = target: T11, ELF3 (Homo sapiens, UniProt P78545 1-371); conditions: protein: recombinant; tags: N-terminal GST; dsDNA, one strand shown
T11 sequence: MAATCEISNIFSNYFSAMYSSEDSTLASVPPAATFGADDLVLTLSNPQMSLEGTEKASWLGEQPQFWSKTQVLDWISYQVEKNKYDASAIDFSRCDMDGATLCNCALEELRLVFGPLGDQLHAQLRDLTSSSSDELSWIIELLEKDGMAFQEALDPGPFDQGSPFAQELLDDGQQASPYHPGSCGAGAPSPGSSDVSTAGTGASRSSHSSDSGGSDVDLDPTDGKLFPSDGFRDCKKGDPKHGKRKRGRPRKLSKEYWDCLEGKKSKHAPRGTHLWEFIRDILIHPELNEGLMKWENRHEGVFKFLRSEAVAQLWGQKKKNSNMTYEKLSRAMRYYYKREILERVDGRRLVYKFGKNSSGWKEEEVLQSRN
Outline: as §1

CRX = CRX (Homo sapiens, UniProt O43186 1-299); conditions: protein: recombinant; tags: N-terminal GST; dsDNA, one strand shown
CRX, sequence (O43186 whole entry): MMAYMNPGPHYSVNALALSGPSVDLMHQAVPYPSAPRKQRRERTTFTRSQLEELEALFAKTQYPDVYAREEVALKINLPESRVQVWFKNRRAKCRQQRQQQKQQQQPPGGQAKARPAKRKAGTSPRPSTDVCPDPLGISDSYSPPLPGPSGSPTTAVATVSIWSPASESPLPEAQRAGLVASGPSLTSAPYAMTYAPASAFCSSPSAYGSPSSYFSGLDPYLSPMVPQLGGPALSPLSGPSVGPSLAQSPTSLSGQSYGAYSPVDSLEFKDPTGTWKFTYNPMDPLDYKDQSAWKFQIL
Outline: as §1

ETV1 = ETV1 (Homo sapiens, UniProt P50549 1-477); conditions: protein: recombinant; tags: N-terminal GST; dsDNA, one strand shown
ETV1, sequence (P50549 whole entry): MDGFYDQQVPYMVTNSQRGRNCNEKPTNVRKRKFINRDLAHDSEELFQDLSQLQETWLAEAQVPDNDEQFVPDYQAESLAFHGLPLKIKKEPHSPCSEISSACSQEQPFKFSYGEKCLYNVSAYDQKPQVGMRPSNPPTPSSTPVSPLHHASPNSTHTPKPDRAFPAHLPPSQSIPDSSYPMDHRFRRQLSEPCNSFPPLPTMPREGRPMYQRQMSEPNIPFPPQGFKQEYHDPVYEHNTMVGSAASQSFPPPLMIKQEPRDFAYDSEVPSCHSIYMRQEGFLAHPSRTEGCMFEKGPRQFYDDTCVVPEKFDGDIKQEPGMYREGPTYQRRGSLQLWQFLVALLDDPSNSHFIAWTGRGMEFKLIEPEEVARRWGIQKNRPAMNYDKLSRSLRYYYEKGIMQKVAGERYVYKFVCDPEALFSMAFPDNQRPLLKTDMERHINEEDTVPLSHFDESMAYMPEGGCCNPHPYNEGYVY
Outline: as §1

TCCAAT
binding signal (FLI1): 1.21 fold enrichment (6-mer frequency, TF over GST control)
binding signal (ELK1): 1.13 fold enrichment (6-mer frequency, TF over GST control)
binding signal (GABPA): 1.18 fold enrichment (6-mer frequency, TF over GST control)
binding signal (ERG): 1.13 fold enrichment (6-mer frequency, TF over GST control)
binding signal (ELF1): 1.24 fold enrichment (6-mer frequency, TF over GST control)
binding signal (EHF): 1.11 fold enrichment (6-mer frequency, TF over GST control)
binding signal (SPI1): 1.14 fold enrichment (6-mer frequency, TF over GST control)
binding signal (SPIB): 1.25 fold enrichment (6-mer frequency, TF over GST control)
binding signal (ELK3): 1.16 fold enrichment (6-mer frequency, TF over GST control)
binding signal (FEV): 1.21 fold enrichment (6-mer frequency, TF over GST control)
binding signal (ETV5): 1.17 fold enrichment (6-mer frequency, TF over GST control)
binding signal (HSF1): 1.23 fold enrichment (6-mer frequency, TF over GST control)
binding signal (SPIC): 1.17 fold enrichment (6-mer frequency, TF over GST control)
binding signal (ELF4): 1.21 fold enrichment (6-mer frequency, TF over GST control)
binding signal (ELK4): 1.12 fold enrichment (6-mer frequency, TF over GST control)
binding signal (ETV2): 1.24 fold enrichment (6-mer frequency, TF over GST control)
binding signal (ELF3): 1.11 fold enrichment (6-mer frequency, TF over GST control)
binding signal (CRX): 1.27 fold enrichment (6-mer frequency, TF over GST control)
binding signal (ETV1): 1.17 fold enrichment (6-mer frequency, TF over GST control)
